Experimental data as given in PubChem BioAssay (Tox21).
Records with an inconclusive call do not appear. Calls of active or inactive are those of the source. Unless noted, calls come from the whole dose curve; as a rule, active = well fitted curve in the direction sought with a large enough effect in the repeat runs; inconclusive = weak or mixed curves; inactive = no such curve, though single readings can be large; an effect the other way counts as inactive or inconclusive.

Key:
[1] = qHTS assay to identify small molecule antagonists of the estrogen related receptor (ERR) signaling pathway from Tox21 library - cell viability counter screen (AID 1224834); note: nearly all actives have a fitted effect of over 30% in size
In short: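 CellTiter-Fluor fluorescence, read after 30 min at 37 C, measures viability of ERR cells. Cells plated at 2,000/well and incubated 6 h before pin-tool compound addition, then exposed 17.5 hours at 37 C.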

[2] = target: Luciferin 4-monooxygenase (Photinus pyralis) (UniProt P08659); assay: qHTS assay to identify small molecule inhibitors of firefly luciferase (AID 1224835); note: nearly all actives have a fitted effect of over 25% in size
Luciferin 4-monooxygenase (Photinus pyralis), sequence (P08659 whole entry, looked up): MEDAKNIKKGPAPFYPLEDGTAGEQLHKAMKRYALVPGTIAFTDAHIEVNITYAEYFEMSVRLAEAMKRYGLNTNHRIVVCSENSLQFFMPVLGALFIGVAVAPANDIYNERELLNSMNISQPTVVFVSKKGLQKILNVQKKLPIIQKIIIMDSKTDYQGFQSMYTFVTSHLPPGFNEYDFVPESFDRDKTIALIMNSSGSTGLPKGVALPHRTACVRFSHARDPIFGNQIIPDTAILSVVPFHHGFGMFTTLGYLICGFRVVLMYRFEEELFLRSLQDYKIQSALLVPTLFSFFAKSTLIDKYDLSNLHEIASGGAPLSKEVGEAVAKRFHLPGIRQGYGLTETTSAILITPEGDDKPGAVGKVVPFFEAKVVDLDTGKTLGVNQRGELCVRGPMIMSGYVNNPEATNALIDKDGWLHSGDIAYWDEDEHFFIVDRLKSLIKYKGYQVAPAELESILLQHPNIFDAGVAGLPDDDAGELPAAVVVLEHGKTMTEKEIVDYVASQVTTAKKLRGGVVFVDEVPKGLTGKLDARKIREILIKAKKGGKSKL
In short: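 Quantitative HTS format; KM concentrations of both substrates. Purified P. pyralis FLuc activity quantified from luminescence images.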

[3] = qHTS assay to identify small molecule agonists of the constitutive androstane receptor (CAR) signaling pathway - cell viability counter screen (AID 1224836); note: nearly all actives have a fitted effect of over 45% in size
In short: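 HepG2 cells stably carrying hCAR and a CYP2B6-2.2kb reporter were plated 4 h, then given compounds at 15 concentrations plus PK11195 (final 0.75 uM). After 23 h at 37 C, viability was read by CellTiter-Fluor fluorescence.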

[4] = qHTS assay to identify small molecule antagonists of the constitutive androstane receptor (CAR) signaling pathway - cell viability counter screen (AID 1224837); note: nearly all actives have a fitted effect of over 45% in size
In short: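 Cytotoxicity counter-screen: CellTiter-Fluor fluorescence after 23 h compound exposure (15-point qHTS) in double-stable HepG2-CYP2B6-hCAR cells, with 50 nM CITCO added.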

[5] = target: Nuclear receptor subfamily 1 group I member 3 (Homo sapiens) (UniProt Q14994); assay: qHTS assay to identify small molecule antagonists of the constitutive androstane receptor (CAR) signaling pathway (AID 1224838); note: nearly all actives have a fitted effect of over 40% in size
Nuclear receptor subfamily 1 group I member 3 (Homo sapiens), sequence (Q14994 whole entry, looked up): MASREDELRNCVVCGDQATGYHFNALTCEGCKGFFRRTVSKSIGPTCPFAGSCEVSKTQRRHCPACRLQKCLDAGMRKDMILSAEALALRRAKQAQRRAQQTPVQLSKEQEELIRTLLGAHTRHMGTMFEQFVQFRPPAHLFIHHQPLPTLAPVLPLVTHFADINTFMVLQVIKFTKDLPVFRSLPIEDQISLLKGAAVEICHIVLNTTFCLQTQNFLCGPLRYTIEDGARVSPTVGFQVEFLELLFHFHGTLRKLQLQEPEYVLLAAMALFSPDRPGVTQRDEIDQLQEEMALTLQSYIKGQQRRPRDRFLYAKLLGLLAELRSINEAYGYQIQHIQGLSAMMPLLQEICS
In short: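 Antagonism measured as luciferase signal (ONE-Glo, 30 min, room temperature) in CAR-stimulated cells: HepG2-CYP2B6-hCAR double-stable line exposed 24 hr at 37 C to compound in a 15-point series plus 50 nM CITCO.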

[6] = qHTS assay to identify small molecule antagonists of the estrogen related receptor signaling pathway with the pleiotropic PPARgamma coactivator (PGC) from Tox21 10K library - cell viability counter screen (AID 1224840; active = well fitted cell-killing curve with a large enough effect in the repeat runs, not every such curve was filed as active; note: nearly all actives have a fitted effect of over 40% in size)
In short: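 Counter-screen for cytotoxicity: after 17.5 h compound exposure at 37 C, CellTiter-Fluor reagent added to PGC/ERR cells for 30 min and fluorescence read. Cells were seeded at 2,000 per well 6 h before dosing.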

[7] = qHTS assay to identify small molecule antagonists of the estrogen related receptor signaling pathway with the pleiotropic PPARgamma coactivator (PGC) from Tox21 10K library (AID 1224841; call rule not given here; note: actives are mostly falling curves and most rising ones were filed inactive; nearly all actives have a fitted effect of over 50% in size)
In short: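 Luminescence (One-Glo, 30 min at room temperature) after 18 h compound treatment at 37 C of PGC/ERR reporter cells plated at 2,000 cells/well and settled 6 h beforehand.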

[8] = qHTS assay to identify small molecule agonists of the estrogen related receptor signaling pathway with the pleiotropic PPARgamma coactivator (PGC) from Tox21 10K library (AID 1224842); note: nearly all actives have a fitted effect of over 15% in size
In short: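 PGC/ERR reporter cells (NTP line) were seeded 2,000 per well, rested 6 h at 37 C/5% CO2, then pin-dosed with compounds in DMSO for 18 h at 37 C; luciferase read by One-Glo luminescence after 30 min at room temperature.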

[9] = qHTS assay to identify small molecule agonists of the hypoxia (HIF-1) signaling pathway - cell viability counter screen (AID 1224844; calls by dose curve; note: nearly all actives have a fitted effect of over 50% in size)
In short: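 Cytotoxicity measured by CellTiter-Glo ATP luminescence in the wells also read for beta-lactamase signal. Cells were HRE-bla ME-180 (2,000/well, 0.5% dialyzed FBS), exposed to compounds for 17 h at 37C.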

[10] = qHTS assay to identify small molecule agonists of H2AX (AID 1224845; active = well fitted activation curve with a large enough effect in the signal ratio in the repeat runs, not every such curve was filed as active; the % refers to the signal ratio)
In short: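 Wild-type CHO-K1 cells plated overnight, then exposed 3 hr at 37C to compounds at 15 concentrations (0.76% DMSO). Lysed, then HTRF anti-pH2AX(S139)-cryptate/anti-H2AX-d2 detection after 24 hr at room temperature; emissions 665 and 620 nm.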

[11] = qHTS assay to identify small molecule agonists of H2AX - cell viability counter screen (AID 1224847; calls by dose curve; note: top concentration of the series differs between compounds; nearly all actives have a fitted effect of over 30% in size)
In short: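 Wild-type CHO-K1 cells (10% FBS medium) were plated overnight at 37C, exposed to compounds at 15 concentrations for 3 hr at 37C (0.76% DMSO final), and viability was read as CellTiter-Glo luminescence after 30 min at room temperature.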

[12] = qHTS assay to identify small molecule antagonists of the estrogen related receptor (ERR) signaling pathway from Tox21 library (AID 1224848); note: nearly all actives have a fitted effect of over 50% in size
In short: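 Tox21 10K compounds in DMSO tested for ERR pathway antagonism in NTP's ERR cell line; 18 h, 37 C exposure; ONE-Glo luminescence.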

[13] = qHTS assay to identify small molecule agonists of the estrogen related receptor (ERR) signaling pathway from Tox21 library (AID 1224849; calls by dose curve; note: nearly all actives have a fitted effect of over 15% in size); conditions: ERR reporter cell line, ONE-Glo luciferase, 18 h; at 92.4 µM (top of the series) unless noted
In short: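 Luminescent agonist read-out (One-Glo, 30-minute room-temperature incubation) following 18-hour compound treatment at 37 C of the ERR cell line, which had been plated 6 hours before dosing.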

[14] = qHTS RealTime-Glo MT Cell Viability Assay in HepG2 cells - 24 hour (AID 1224867); note: nearly all actives have a fitted effect of over 50% in size
In short: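 HepG2 cells were seeded at 600 cells/well together with NanoLuc luciferase and a cell-permeant prosubstrate, preincubated 5 h at 37 C/5% CO2, then pin-dosed with compounds in DMSO. Nonlytic luminescence from viable cells was read at each time point.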

[15] = qHTS RealTime-Glo MT Cell Viability Assay in HEK293 cells - 32 hour (AID 1224868)
In short: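 HEK293 cells were seeded at 600 cells/well together with NanoLuc luciferase and cell-permeant prosubstrate, preincubated 5 h at 37 C/5% CO2, then given compound in DMSO by pintool. Luminescence from viable-cell prosubstrate reduction was read repeatedly over 40 h.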

[16] = A CellTox Green Cytotoxicity Assay to monitor cytotoxicity in HEK293 cells - 0 hour (AID 1224869); note: nearly all actives have a fitted effect of over 50% in size
In short: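 Fluorescence from a DNA-binding dye excluded by viable cells was measured repeatedly in the same HEK293 wells (600 cells/well) during continuous compound exposure at 37 C. Each assay gives one read point: 0, 8, 16, 24, 32 or 40 h.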

[17] = target: Nuclear receptor subfamily 1 group I member 3 (Homo sapiens) (UniProt Q14994); assay: qHTS assay to identify small molecule agonists of the constitutive androstane receptor (CAR) signaling pathway (AID 1224839);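 note: HepG2 cells stably carrying human CAR and a CYP2B6 luciferase reporter; nearly all actives have a fitted effect of over 15% in size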
In short: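 HepG2 cells stably expressing hCAR and a CYP2B6-2.2kb luciferase reporter were treated with compounds at 15 concentrations plus 0.75 uM PK11195 (final) for 24 h at 37 C; luminescence was read after ONE-Glo addition.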

[18] = qHTS assay to identify small molecule agonists of the hypoxia (HIF-1) signaling pathway (AID 1224846; active = well fitted activation curve with a large enough effect in the signal ratio in the repeat runs, not every such curve was filed as active; the % refers to the signal ratio)
In short: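 Compounds added to ME-180 cells carrying hypoxia-response-element beta-lactamase reporter (0.5% dialyzed FBS, 5 h preplating), 17 h at 37C; agonist activity detected by CCF4-AM B/G FRET read-out.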

[19] = target: Thyrotropin receptor (Homo sapiens) (UniProt P16473); assay: qHTS assay to identify small molecule agonists of the thyroid stimulating hormone receptor (TSHR) signaling pathway (AID 1224843; calls by dose curve; note: nearly all actives have a fitted effect of over 45% in size)
Thyrotropin receptor (Homo sapiens), sequence (P16473 whole entry, looked up): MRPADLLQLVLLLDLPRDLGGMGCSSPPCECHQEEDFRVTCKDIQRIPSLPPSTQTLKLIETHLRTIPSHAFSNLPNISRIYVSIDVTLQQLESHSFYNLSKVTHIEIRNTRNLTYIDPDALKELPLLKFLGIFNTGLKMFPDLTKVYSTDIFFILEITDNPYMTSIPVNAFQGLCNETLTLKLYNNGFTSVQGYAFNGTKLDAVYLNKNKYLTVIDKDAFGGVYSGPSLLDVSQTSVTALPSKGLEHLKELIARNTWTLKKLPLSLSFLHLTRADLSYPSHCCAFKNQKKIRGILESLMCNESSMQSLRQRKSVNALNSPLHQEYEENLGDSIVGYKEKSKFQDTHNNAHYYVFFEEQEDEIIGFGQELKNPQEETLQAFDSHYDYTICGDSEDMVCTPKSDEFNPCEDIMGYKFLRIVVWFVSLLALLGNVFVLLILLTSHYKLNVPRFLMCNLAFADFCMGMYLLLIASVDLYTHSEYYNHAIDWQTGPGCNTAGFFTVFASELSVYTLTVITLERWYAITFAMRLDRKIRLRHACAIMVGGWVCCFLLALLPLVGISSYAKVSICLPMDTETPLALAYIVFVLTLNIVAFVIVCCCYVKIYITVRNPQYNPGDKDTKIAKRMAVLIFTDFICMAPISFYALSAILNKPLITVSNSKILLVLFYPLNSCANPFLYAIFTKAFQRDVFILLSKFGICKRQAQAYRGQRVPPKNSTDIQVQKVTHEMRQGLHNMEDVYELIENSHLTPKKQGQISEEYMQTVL
In short: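 Using 15 concentrations per compound in triplicate, cAMP production was monitored in TSHR-HEK293 cells after 30 min compound incubation at RT; HTRF reagents followed, with fluorescence intensity recorded after 1 h.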
% is set by controls: 0 for no effect and ±100 for the full control effect.

COc1ccc(CN2CCNCC2)c(OC)c1OC
inactive: Potency [1] | Potency [2] | Potency [3] | Potency [4] | Potency [5] | Potency [6] | Potency [7] | Potency [8] | Potency [9] | outcome [10] | Potency [11] | Potency [12] | activity change, positive = activation [13] -10% [at 42.5 µM] | Potency [14] | Potency [15] | outcome [16]

BrCC1CO1 (stereo not given)
inactive: Potency [1] | Potency [2] | Potency [3] | Potency [4] | Potency [5] | Potency [17] | Potency [6] | Potency [9] | outcome [10] | outcome [18] | Potency [14] | Potency [15] | outcome [16]

N#CN
inactive: Potency [1] | Potency [2] | Potency [3] | Potency [4] | Potency [5] | Potency [17] | Potency [6] | Potency [9] | outcome [10] | outcome [18] | Potency [14] | Potency [15] | outcome [16]

CCC1(CC)C(=O)C=CNC1=O
inactive: Potency [1] | Potency [2] | Potency [3] | Potency [4] | Potency [6] | Potency [7] | Potency [8] | Potency [19] | Potency [9] | outcome [10] | outcome [18] | Potency [12] | activity change, positive = activation [13] 4.55% [at 42.5 µM] | Potency [14] | Potency [15] | outcome [16]

CC(C)N(Cc1ccccc1)C(=O)C(C)(C)C
inactive: Potency [1] | Potency [2] | Potency [3] | Potency [4] | Potency [5] | Potency [6] | Potency [19] | Potency [9] | outcome [10] | outcome [18] | Potency [14] | Potency [15] | outcome [16]

CCC(=O)OC1(c2ccccc2)CCN(C)CC1
inactive: Potency [1] | Potency [2] | Potency [3] | Potency [4] | Potency [5] | Potency [17] | Potency [6] | Potency [19] | Potency [9] | outcome [10] | Potency [14] | Potency [15] | outcome [16]

C=CC(=O)OCCN(C)C
inactive: Potency [1] | Potency [2] | Potency [3] | Potency [4] | Potency [6] | Potency [7] | Potency [8] | Potency [9] | outcome [10] | outcome [18] | Potency [11] | Potency [12] | activity change, positive = activation [13] 3.26% | Potency [14] | outcome [16]

CCCCCCCC(=O)Cl
inactive: Potency [1] | Potency [2] | Potency [3] | Potency [4] | Potency [5] | Potency [17] | Potency [6] | Potency [19] | Potency [9] | outcome [10] | Potency [14] | Potency [15] | outcome [16]

CN(C)C(=O)Oc1cc(OC(=O)N(C)C)cc(C(O)CNC(C)(C)C)c1 (stereo not given)
inactive: Potency [1] | Potency [2] | Potency [3] | Potency [4] | Potency [6] | Potency [7] | Potency [8] | Potency [19] | Potency [9] | outcome [10] | Potency [12] | activity change, positive = activation [13] 0.805% [at 42.5 µM] | Potency [14] | Potency [15] | outcome [16]

CC(C)C(C)(N)C#N (stereo not given)
inactive: Potency [1] | Potency [2] | Potency [3] | Potency [4] | Potency [5] | Potency [17] | Potency [6] | Potency [9] | outcome [10] | Potency [11] | Potency [14] | Potency [15] | outcome [16]
